Data on 40 molecules can be found in PubChem BioAssay.

A number with no mark means an inactive call. The rule behind the calls is not given here.

The target of the assay is Pantothenate synthetase (Mycobacterium tuberculosis (strain ATCC 25618 / H37Rv)) (UniProt P9WIL5). Briefly: Recombinant Mtb pantothenate synthetase (PanC) inhibitors, coupled enzyme, confirmatory (AID 375).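 Note: 0% = full reaction with vehicle and 100% = no enzyme background.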 The note with it: coupled enzyme assay; at 10 µM, stronger effect = higher value.
Sequence of Pantothenate synthetase (Mycobacterium tuberculosis (strain ATCC 25618 / H37Rv)) (P9WIL5 whole entry, looked up): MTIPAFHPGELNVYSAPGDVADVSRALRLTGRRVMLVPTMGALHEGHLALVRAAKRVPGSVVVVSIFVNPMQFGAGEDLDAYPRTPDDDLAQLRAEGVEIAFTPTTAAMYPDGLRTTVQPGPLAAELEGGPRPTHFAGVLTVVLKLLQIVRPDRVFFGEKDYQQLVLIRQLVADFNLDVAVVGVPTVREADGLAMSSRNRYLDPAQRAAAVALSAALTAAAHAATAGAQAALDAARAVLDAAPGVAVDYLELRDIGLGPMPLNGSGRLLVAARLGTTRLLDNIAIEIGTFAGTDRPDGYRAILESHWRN
Take `CCN(CC)c1ccc(CNc2ccc(Br)cn2)cc1`: the inhibition (as a rule, the share of the control response that was lost under treatment) was 0%.

Take `CCSC(SCC)[C@H](O)[C@@H](O)[C@H](O)[C@H](O)CO`: the inhibition is 2%.

Consider `O=C1CN(c2nc3ccccc3n3cnnc23)CC(=O)N1CCc1ccccc1`, for which the inhibition was 4%.

`O=C(O)CCn1[nH]c(=O)ccc1=O`: the inhibition is 0%.

In the case of `CCCn1nc(NS(=O)(=O)c2ccccc2)c2cc3ccccc3nc21`, the inhibition was 1%.

`CCCNC(=O)C1CCN(S(=O)(=O)c2ccc3nc4c(c(C(=O)O)c3c2)CCCCC4)CC1`: the inhibition is 0%.

With `CCn1c(=O)cc(OCC(=O)Nc2cc(C)ccn2)c2ccccc21`, the inhibition is 0%.

As to `O=C(CSc1nnnn1-c1ccccc1Cl)Nc1ccc2c(c1)OCCO2`, the inhibition is 8%.

Consider `CCOc1ccc(-n2cc(C(=O)Nc3cccc(C)n3)c3cc(OC)c(OC)cc3c2=O)cc1`, for which the inhibition was 1%.

With `CCOC(=O)Cc1csc(NC(=O)CSc2nnc(C3CC3)n2C)n1`, the inhibition was 3%.

With `Cc1nnc(NC(=O)Nc2cccc(Cl)c2)s1`, the inhibition was 0%.

On to `Cc1ccc(C(=O)CC2(O)C(=O)N(C)c3ccc(Br)cc32)c(C)c1` (stereo not given), for which the inhibition is 0%.

As to `CCN(CC)C(=O)CSc1nc2ccccc2c(=O)n1CCC(=O)NCc1ccc(F)cc1`, the inhibition is 0%.

For `O=C(NCc1ccc2c(c1)OCO2)C1CCCN(S(=O)(=O)c2cccnc2)C1` (stereo not given), the inhibition was 0%.

For `CC1=C/C(=C/N(C)c2ccccc2)C(=O)S1`, the inhibition was 1%.

For `COc1ccc(NC(=O)CSc2c(C)nn(-c3nnc(C)c(=O)[nH]3)c2C)cc1`, the inhibition is 0%.

With `CCC1SC2=NC(C)=C(C(=O)OC)C(c3ccc(C)cc3)N2C1=O` (stereo not given), the inhibition is 7%.

For `COc1ccc(N2C(=O)CC(N3CCN(S(=O)(=O)c4c(F)cccc4F)CC3)C2=O)cc1OC` (stereo not given), the inhibition is 1%.

For the molecule `CCn1c(C(=O)N2CCCC(C(=O)O)C2)cc2sccc21` (stereo not given), the inhibition was 11%.

Consider `O=C(O)C1CCCN(S(=O)(=O)c2ccc(Cl)s2)C1` (stereo not given), for which the inhibition was 2%.

As for `CSCCC(C(=O)Nc1ccc2c(c1)OCO2)N1C(=O)c2ccccc2C1=O` (stereo not given), the inhibition was 0%.

For the molecule `COC(=O)C1(C)NC(c2cccs2)C2C(=O)N(c3ccccc3F)C(=O)C21` (stereo not given), the inhibition is 0%.

In the case of `O=S1(=O)CCN2C(=N1)SC1=C2CCN(Cc2ccccc2)C1`, the inhibition is 2%.

With `CCOc1ccc(NCc2nnc(SCC(=O)Nc3cc(C)on3)n2-c2ccccc2OC)cc1`, the inhibition was 13%.

In the case of `Cc1cc(C(=O)COC(=O)CCc2nc3ccccc3s2)c(C)n1C`, the inhibition is 0%.

As to `O=C(CSc1nc2ccccc2[nH]1)c1ccc2c(c1)OCO2`, the inhibition was 0%.

On to `Cc1cc2ncn(C(=O)N3CCOCC3)c2cc1C`, for which the inhibition is 0%.

On to `COCCCNC(=O)c1ccc(CS(=O)(=O)c2ccc(OC)cc2)o1`, for which the inhibition was 9%.

In the case of `O/N=C/c1ccc(OCC(O)COc2ccc(/C=N/O)cc2)cc1`, the inhibition was 0%.

Turning to `Cc1ccc(Cn2nnnc2CN2CCC(O)(c3ccccc3F)CC2)cc1`, the inhibition was 0%.

For `O=C(Cn1c(C(=O)NCC2CCCO2)cc2sccc21)c1ccccc1` (stereo not given), the inhibition was 0%.

As to `N#Cc1cnc(SCC(=O)Nc2ccccc2C(F)(F)F)nc1N`, the inhibition was 4%.

On to `CCCCC(=O)Nc1nn(CCC)c2nc3ccccc3cc12`, for which the inhibition is 0%.

Take `CCn1c(SCc2cc(=O)[nH]c3ccccc23)nc2c1c(=O)n(C)c(=O)n2C`: the inhibition is 5%.

Regarding `Cc1ccc(CSc2nc3c(c(=O)[nH]2)CCC3)cc1`, the inhibition was 1%.

For `CN(C(=O)C1CCOC1)c1nnc(-c2cccnc2)s1` (stereo not given), the inhibition is 0%.

Turning to `O=S(=O)(Nc1ncccn1)c1ccc(Nc2ncnc3ccccc23)cc1`, the inhibition is 6%.

For the molecule `O=C(CCS(=O)(=O)c1cccc2nsnc12)NCc1ccccc1`, the inhibition was 0%.

Turning to `O=C(c1ccco1)N1CCN(CCCCN2C(=O)c3ccccc3C2=O)CC1`, the inhibition is 5%.

Turning to `O=C(CS(=O)(=O)c1cn(Cc2ccc(Cl)cc2)c2ccccc12)N1CCOCC1`, the inhibition is 0%.
